Entries with a potency or affinity are not part of this list. A number with no mark means an inactive call.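 How the source made its calls: active means fitted half-maximal concentration for loss of cell signal no higher than twice the top valid tested concentration; inconclusive means flat curve at 30 to 70% inhibition, or poor fit; inactive means flat within 30%, signal rise, or potency above limit.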
Experiment: cytotoxicity toward MDA-MB-231 breast cancer cells – cell-based, CellTiter-Glo luminescence, cherry-pick, cytotoxicity control for RAD54 inhibitor project, dose response (AID 651692);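 further: 0% = median of sample compound wells and -100% = staurosporine control wells; more negative values mean stronger loss of viable cell signal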
Details: MDA-MB-231 viability, 24 h; series mostly up to 26 µM; activity change, negative = growth inhibition: at the top concentration

| SMILES | activity change, negative = growth inhibition [%] |
| --- | --- |
| CCN(CC)CCNc1ccc(CO)c2oc3cc(Cl)ccc3c(=O)c12 | -9.29 |
| COc1ccc(OC)c(Nc2nc(NCCO)c3ccccc3n2)c1 | 6.73 |
| CCN(CC)CCCNC(=O)c1cc2c(=O)[nH]c3ccc(C)cc3c2s1 | 0.14 |
| O=c1c2ccccc2oc2cc(NCCCN3CCOCC3)ccc12 | 6.64 |
| COc1ccc(CCn2c(=N)c(C(=O)NCC3CCCO3)cc3c(=O)n4cccc(C)c4nc32)cc1OC (centres undefined) | -13.4 |
| CCN(CC)CCCNC(=O)c1cc2c(=O)n(C)c3ccccc3c2n1C | -6.68 |
| CC1CCN(CCCNC(=O)c2cc3c(=O)n(C)c4ccccc4c3n2C)CC1 | -4.97 |
| Cc1cccn2c(=O)c3cc(C(=O)NCc4ccccc4)c(=N)n(CCCN4CCOCC4)c3nc12 | 0.872 |
| OCCN1CCN(c2nc(-c3ccccc3O)nc3ccccc23)CC1 | 1.16 |
| CCOC(=O)c1[nH]c2cc3c(cc2c1CCCN1C(=O)c2ccccc2C1=O)OCCO3 | -4.26 |
| c1ccc2c(c1)oc1c(Nc3ccc(CN4CCOCC4)cc3)ncnc12 | 2.94 |
| COc1ccc(-c2nc(C(=O)NCCCN3CCOCC3)cc3c2[nH]c2ccccc23)cc1OC | -13.7 |
| Cc1nc2ccccc2c2oc(C(=O)NCCN3CCCCC3C)cc12 (centres undefined) | 7.34 |
| CCN(CC)CCN1C(=O)c2cccc3cc(N)cc(c23)C1=O | 5.41 |
| COc1cccc2sc3ccc(NCCC4CCCN4C)cc3c(=O)c12 (centres undefined) | -11.6 |
| CCN(CC)CCCNC(=O)c1cc2c(-c3cccc(OC)c3)nn(C)c2s1 | -1.64 |
| CCN1CCN(c2nc(N)c([N+](=O)[O-])c(Nc3cccc(C)c3)n2)CC1 | -7.02 |
| COc1cccc2sc3cc(NCC[C@@H]4CCCN4C)ccc3c(=O)c12 | 2.12 |
| O=C(Nc1cccc(Cl)c1)c1cc(S(=O)(=O)N2CCOCC2)cs1 | 10 |
| Cc1ccc(-c2nc(NCCCO)c3ccccc3n2)cc1 | -3.38 |

| SMILES | activity change, negative = growth inhibition [%] |
| --- | --- |
| Cc1cc(N2CCN(C)CC2)nc2ccc(NC(=S)NCCCN3CCc4ccccc4C3)cc12 | -2.84 |
| Cc1c(-c2cc(Br)ccc2O)nc2cc3c(cc2c1C)OCO3 | 2.31 |
| CCOc1cc2nc(-c3ccc(OC)c(OC)c3)nc(NCCCN3CCOCC3)c2cc1OC | 1.98 |
| CN(C)CCNC(=O)c1cccc(-c2cnc3c(NC=O)cc(-c4cccc(F)c4)cn23)c1 | -5.96 |
| CCCN1CCN(CCCNC(=O)c2cc3c(=O)n(C)c4ccccc4c3n2C)CC1 | -3.42 |
| CN(C)CCN(C(=O)c1ccco1)c1nc2cc3c(cc2s1)OCCO3 | -3.18 |
| Cc1ccc2nc(Cl)c3cc(C(=O)NCCCN4CCCC4)sc3c2c1 | -15.8 |
| CCOC(=O)c1cc(-c2ccncc2)nc2c1c(C)nn2-c1ccccn1 | -5.8 |
| CN(C)CCNC(=O)c1cccc(-c2cnc3c(NC=O)cc(-c4ccc(F)cc4)cn23)c1 | -17.3 |
| Cc1ccnc(Nc2nc(-c3sc(C)nc3C)cs2)c1 | 0.852 |
| CN1CCN(CC(=O)Nc2nc(-c3c[nH]c4ccccc34)cs2)CC1 | 0.076 |
| Cc1nnc2c(N3CCN(CCO)CC3)nc3ccccc3n12 | 5.79 |
| Nc1cc2c3c(cccc3c1)C(=O)N(CCN1CCCC1)C2=O | -21.8 |
| CCCN(CCC)CCCNC(=O)c1cc2c(-c3ccc(OC)c(OC)c3)nn(C)c2s1 | 6.76 |
| COc1ccc(C)c2sc(N(CCN(C)C)C(=O)c3ccc4ccccc4c3)nc12 | -20.6 |
| Cc1cc(N2CCN(C)CC2)nc2ccc(NC(=S)NCCCN3CCN(C)CC3)cc12 | 2.27 |
| OCCNc1nc(Nc2ccc(O)cc2)nc2ccccc12 | 13.3 |
| COc1cc2[nH]c3c(=O)n(CCN4CCCCC4)cnc3c2cc1OC | 1.1 |
| CCOC(=O)c1c(CN2CCCCC2)n(C)c2cc(Br)c(OC)cc12 | 7.42 |

Reference: PubChem BioAssay AID651692 (Broad Institute, 2012)
